According to article PMC4336329 (PLoS ONE, 2015):
Hit rate of the full screen: of about 310,000 compounds, about 14,000 (4.5%) showed an effect of 50% or more. The effect is printed as a negative number. The full list was thinned out, with strong results kept by preference.

Target: human ether-à-go-go-related gene (hERG) potassium channel (human, UniProt Q12809)
Assay: primary screen, population patch clamp on CHO cells stably expressing hERG; higher = less effect of the substance
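Note: peak tail current of the secondary pulse compared with the same well before compound.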

Sequence of human ether-à-go-go-related gene (hERG) potassium channel (Q12809 whole entry, looked up): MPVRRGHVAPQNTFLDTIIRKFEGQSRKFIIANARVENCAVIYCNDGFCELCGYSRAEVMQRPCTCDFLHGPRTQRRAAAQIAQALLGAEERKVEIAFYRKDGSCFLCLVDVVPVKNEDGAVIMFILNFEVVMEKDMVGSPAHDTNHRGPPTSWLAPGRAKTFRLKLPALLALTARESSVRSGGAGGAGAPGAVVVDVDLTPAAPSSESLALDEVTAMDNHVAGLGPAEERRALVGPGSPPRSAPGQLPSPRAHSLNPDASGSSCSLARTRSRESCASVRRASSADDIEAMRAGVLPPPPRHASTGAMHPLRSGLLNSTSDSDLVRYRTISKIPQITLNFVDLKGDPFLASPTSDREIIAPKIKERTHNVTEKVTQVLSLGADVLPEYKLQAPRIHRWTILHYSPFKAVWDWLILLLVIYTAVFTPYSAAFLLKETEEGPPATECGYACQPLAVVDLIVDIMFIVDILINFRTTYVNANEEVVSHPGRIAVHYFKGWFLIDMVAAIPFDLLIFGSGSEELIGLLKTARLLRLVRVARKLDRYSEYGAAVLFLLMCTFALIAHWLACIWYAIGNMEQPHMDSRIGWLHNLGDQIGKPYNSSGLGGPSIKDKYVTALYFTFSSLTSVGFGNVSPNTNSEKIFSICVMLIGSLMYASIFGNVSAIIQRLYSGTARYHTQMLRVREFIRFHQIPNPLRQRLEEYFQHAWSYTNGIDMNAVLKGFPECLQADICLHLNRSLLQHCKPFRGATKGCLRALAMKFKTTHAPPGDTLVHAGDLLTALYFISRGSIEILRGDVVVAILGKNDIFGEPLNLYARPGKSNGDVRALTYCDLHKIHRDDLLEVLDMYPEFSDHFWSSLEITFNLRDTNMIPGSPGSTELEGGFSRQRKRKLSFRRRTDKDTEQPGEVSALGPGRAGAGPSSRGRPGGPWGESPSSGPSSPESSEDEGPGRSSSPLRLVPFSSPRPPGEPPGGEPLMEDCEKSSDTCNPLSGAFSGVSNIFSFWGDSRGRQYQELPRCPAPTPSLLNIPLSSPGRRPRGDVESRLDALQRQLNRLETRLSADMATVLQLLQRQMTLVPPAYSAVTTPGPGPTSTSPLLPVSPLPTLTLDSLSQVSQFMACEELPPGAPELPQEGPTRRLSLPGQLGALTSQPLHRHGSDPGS

Row | SMILES | hERG current change (%, negative = inhibition) at 10uM
1 | CCOc1ccc(-n2c(N)c(C(=O)N3CCN(C)CC3)sc2=S)cc1 | -51%
2 | CC1(C)CC(=O)C2=C(C1)NC(=O)CC2c1ccc(N(CCC#N)CCC#N)cc1 (stereo not drawn) | 17.3%
3 | COC(=O)C1=C(c2ccc(C(C)=O)cc2)C[C@@H]2CC[C@H]1N2C(=O)N1CCC(O)(c2ccc(Cl)cc2)CC1 | -73.6%
4 | CC(=O)Oc1ccc2c(C)c(CC(C)O)c(=O)oc2c1 (stereo not drawn) | 6.98%
5 | Cn1c(=NCC(O)COc2ccccc2)sc2ccccc21 (stereo not drawn) | -42.7%
6 | Cc1ccc(C(=O)NC2CCN(CC(=O)Nc3cccc([N+](=O)[O-])c3)CC2)cc1 | -71.4%
7 | CC(C)Sc1nc(N)c2c3c(sc2n1)CN(C)CC3 | -34%
8 | O=C(C1COc2ccccc2O1)N1CCN(c2ccccc2O)CC1 (stereo not drawn) | -12.5%
9 | CCc1ccc(NC(=O)CC2C(=O)NCCN2C(=O)c2ccc(F)cc2)cc1 (stereo not drawn) | -55.4%
10 | COc1ccc(-c2nnc(SCc3nnc(-c4cccs4)o3)n2CC2CCCO2)cc1 (stereo not drawn) | -32%
11 | CC(NC(=O)CSC1=NCCS1)c1ccccc1 (stereo not drawn) | 14.3%
12 | CC(C)C[C@H](NC(=O)C1(c2ccccc2)CCN(C(=O)OC(C)(C)C)CC1)C(=O)N1CCC[C@H]1C(=O)O | 9.37%
13 | COc1cccc(C(=O)COC(=O)COc2c(C)cc(C)cc2C)c1 | 1.18%
14 | CCCCn1c(N)c(N(CCC(C)C)C(=O)C2=NN(c3cc(C)ccc3C)C(=O)CC2)c(=O)[nH]c1=O | -1.89%
15 | COc1ccc(N(C(=O)c2ccco2)C(C(=O)NC2CCCC2)c2ccncc2)cc1OC (stereo not drawn) | 5.24%
16 | CCN(CC)CCn1c(-c2ccc(C)cc2)nc(=S)c2c1CC(C)(C)OC2 | -0.55%
17 | CN(CCN1CCOCC1)C(=O)CC1C(=O)NCCN1Cc1ccccc1F (stereo not drawn) | 12%
18 | Cc1ccc(S(=O)(=O)N(C)C)cc1NC(=O)C(C)OC(=O)C1CCCC1 (stereo not drawn) | -61.2%
19 | O=C(Nc1ccc(CN2CCOCC2)cc1)c1ccc(-c2cccc(Cl)c2)o1 | -52.8%
20 | CCN1CCN(C(c2cccs2)C(C)NC(=O)CC(C)C)CC1 (stereo not drawn) | -6.37%
21 | CC(=O)Nc1cc(NC(C)=O)cc(-c2nc3ccccc3[nH]2)c1 | 3.84%
22 | CCCC(=O)Nc1nnc(SCC(=O)N2C(C)CCCC2C)s1 (stereo not drawn) | -50.1%
23 | COc1cc(/C=C/c2[nH]c(=O)[nH]c(=O)c2[N+](=O)[O-])cc(OC)c1O | 7.26%

Row | SMILES | hERG current change (%, negative = inhibition) at 10uM
24 | O=c1[nH]c(=O)n(Cc2ccc(F)cc2)c(O)c1C=NCCCn1ccnc1 | 4.08%
25 | O=c1c2cnn(-c3ccccc3)c2ncn1Cc1ccco1 | -7.57%
26 | CCC1CCc2c(sc(NC(=O)C3c4ccccc4Oc4ccccc43)c2C(N)=O)C1 (stereo not drawn) | 2.02%
27 | Cl.O=C(CN1CCOCC1)c1ccc(Br)cc1 | 18%
28 | Cc1ccc(C)c(-c2cc(C(=O)NC3CC3)c3ccccc3n2)c1 | -61.1%
29 | O=C(CN1CCOCC1)Nc1ccc(Cl)cn1 | 20.6%
30 | COC(=O)[C@H]1C[C@@H]1[C@H](NC(=O)c1cc(C)on1)c1ccccc1 | 10.3%
31 | COc1ccccc1-c1nnc(SCC(=O)Nc2nc(-c3ccccc3)cs2)n1C | -71.8%
32 | COc1ccc(S(=O)(=O)N(C)c2ccc(C(=O)N3CCOCC3)cc2)cc1 | -6.62%
33 | COc1ccc(/C=N/N2CCN(c3ccncc3S(=O)(=O)N3CCCCC3)CC2)cc1 | 10.3%
34 | Cc1ccc2oc(=O)c3cnn(CC(=O)NCCc4ccsc4)c3c2c1 | -12.2%
35 | CCCCCCn1c(=O)[nH]c2c(c1=O)CCC2 | -3.06%
36 | O=C(CSc1ncn[nH]1)Nc1ccc(Cl)c(Cl)c1 | 0.453%
37 | CCc1ccc(NC(=S)NCC2CCCN2CC)cc1 (stereo not drawn) | -32.2%
38 | O=[N+]([O-])c1ccc(C(O)CNC(=S)Nc2ccccc2)cc1 (stereo not drawn) | -11.6%
39 | COc1ccccc1N1CCN(CCCNC(=O)C2CCCN(c3ncnc4c3nc3n4CCCCC3)C2)CC1 (stereo not drawn) | -40.3%
40 | CN1/C(=C\C(=O)c2cccc([N+](=O)[O-])c2)Sc2ccccc21 | 10.8%
41 | CCOC(=O)C1CCCN(Cc2nc(N)nc(Nc3ccccc3OC)n2)C1 (stereo not drawn) | -70.8%
42 | COc1cccc(C(=O)NC2CCN(CC(=O)Nc3ccccc3Cl)CC2)c1 | -55.4%
43 | N#Cc1ccc(C2=CC(=O)C[C@H](c3ccc(Cl)cc3)C2)cc1 | -71.9%
44 | Cc1ccc(-n2c(C)c(C)c3c(NCCO)ncnc32)cc1 | 6.27%
45 | Cc1ccccc1C(=O)NCC(c1ccco1)N1CCc2ccccc21 (stereo not drawn) | -55.7%
46 | CCOC(=O)c1[nH]cnc1C(=O)Nc1ccc(C)cc1 | 11.6%

Row | SMILES | hERG current change (%, negative = inhibition) at 10uM
47 | COc1ccc(NC(=O)Cn2nnc3ccccc32)c([N+](=O)[O-])c1 | 9.14%
48 | CCOC(=O)C1(Cc2cccc(F)c2)CCN(C(=O)C2CCOCC2)CC1 | -15%
49 | OC(CNCc1ccc2c(c1)OCO2)COc1ccccc1 (stereo not drawn) | -5.74%
50 | Cc1ccc(CNc2ccc3c(c2)OCO3)cc1 | -4.29%
51 | Cc1cccc(/C=C2\CS/C(=C\c3cccc(C)c3)C2=O)c1 | 0.505%
52 | CCCCCCSc1ccc([C@@H]2[C@H]3C(=O)N(C)C(=O)[C@H]3[C@]3(C(=O)OC)CCCCN23)cc1.O=C(O)C(F)(F)F | -10.9%
53 | COCCCNc1nc2c(-c3cccc(C(F)(F)F)c3)nnn2c2ccccc12 | -1.31%
54 | Nc1ccc(C(=O)Nc2cccc(NC(=O)c3ccc(N)cc3)c2)cc1 | 17.7%
55 | CCN(C(=O)COC(=O)CSc1ccc(F)cc1)c1c(N)n(Cc2ccccc2)c(=O)[nH]c1=O | 10.9%
56 | NC(=O)c1ccc(NC(=O)CN2CCN(c3ccc(Cl)cc3)CC2)cc1 | -51.3%
57 | Cc1c(N=Cc2c(O)n(CCc3ccc(F)cc3)c(=O)[nH]c2=O)c(=O)n(-c2ccccc2)n1C | -61.9%
58 | C=CC[N+]1(C)CC[C@]23c4c5ccc(O)c4O[C@H]2C(=O)CC[C@@]3(O)[C@H]1C5.[I-] (stereo partly drawn) | 17.8%
59 | CCCCN(CC)C(=O)Cc1c(C(=O)O)[nH]c2ccc(Cl)cc12 | 12.4%
60 | CCc1nnc(NC(=O)CN2CCN(Cc3cccc(Cl)c3)CC2)s1 | -8.15%
61 | COc1nc(OC)nc(N2CCC(C(=O)NCc3ccc(F)cc3)CC2)n1 | -44.9%
62 | CC(C)CN1CCN(CCCc2ccccc2)C(CCO)C1 (stereo not drawn) | -35.5%
63 | CCOC(=O)c1c(S(=O)(=O)NCC(C)c2ccccc2)c(C)n(C)c1C (stereo not drawn) | -17.8%
64 | Cc1ccc(-n2c(SCC(N)=O)nnc2-c2ccccn2)cc1C | 8.79%
65 | COC(=O)[C@@]1(Cc2ccc(OC)cc2)[C@H]2c3cc(C(=O)N(C)C)n(CCc4ccc(OC)c(Br)c4)c3C[C@H]2CN1C(=O)c1ccccc1 | 11.4%
66 | O=C(/C=C/c1ccccc1Cl)N(Cc1cccs1)C1CCS(=O)(=O)C1 (stereo not drawn) | -31.5%
67 | CN1C(=O)C(=Cc2ccc(N3CCOCC3)c([N+](=O)[O-])c2)C(=O)N(C)C1=O | 11.4%
68 | Cc1ccc(SCCSc2ncccn2)cc1 | -2.38%
69 | COc1cc(/C=C/C(=O)OCC(=O)NCC(=O)Nc2cccc(C)c2C)ccc1OC(F)F | -25.7%

Row | SMILES | hERG current change (%, negative = inhibition) at 10uM
70 | C[N+](C)(CC#Cc1ccccc1)CC(=O)c1ccccc1.[Br-] | -13.5%
71 | Nc1nc(SCC(=O)Nc2ccccc2)nc2nc3c(cc12)CCCC3 | -1.5%
72 | COc1cc(OC)cc(C(=O)NCCOc2ccccc2)c1 | -17.6%
73 | CC(=O)N1CCN(c2nc(CC(C)C)c3c(c2C#N)CCC3)CC1 | -9.82%
74 | CCCCC(CC)C(=O)Nc1ccc(Nc2ccccc2)cc1 (stereo not drawn) | -12.8%
75 | O=C(O)CC1S/C(=N/N=C/C=C/c2ccccc2)NC1=O (stereo not drawn) | 0.632%
76 | CC(C)(C)C(=O)Cn1c(=O)n(-c2ccc(F)cc2F)c(=O)c2sccc21 | 4.28%
77 | CCOc1ccccc1N1CCN(C(=O)c2cn(CC3CCCCC3)nn2)CC1 | -9.95%
78 | CCOC(=O)N1CCC(NS(=O)(=O)c2ccc3c(c2)CCN3C(C)=O)CC1 | -0.517%
79 | COc1ccc(N(CC(=O)N2CCN(Cc3ccccc3)CC2)S(=O)(=O)c2ccccc2)cc1 | -26.3%
80 | Cc1ccc(NC(/C=C/N(C)C)=C/C(=O)C(F)(F)F)c(C)c1 | -56.7%
81 | CSc1ncc(CN2CCc3c([nH]c4ccccc34)C2c2cccc(O)c2)cn1 (stereo not drawn) | -22.9%
82 | CN(C)C=O.CN(C)c1ccc(/C=C/c2nc3ccccc3c(=O)n2-c2ccc(C(=O)O)cc2)cc1 | 19.8%
83 | Cn1c(=O)c2c(nc3n2CCCN3CCc2ccccc2)n(C)c1=O | -1.45%
84 | Cc1cc(N2CCN(c3ccccc3)CC2)n2ncnc2n1 | -31.2%
85 | CC(C)n1c(SCc2ccc(Cl)cc2)nc2c1c(=O)[nH]c(=O)n2C | 18.5%
86 | CCOC(=O)N1CCC(N2Cc3cccc(C(=O)Nc4cccc(F)c4)c3C2=O)CC1 | -72.1%
87 | Oc1c(Cl)cc(Cl)cc1C=Nc1ccc2c(c1)OCCO2 | 21.2%
88 | N#Cc1ccsc1NC(=O)C1CCN(C(=O)c2ccc(Cl)cc2)CC1 | -73.2%
89 | Cc1ccc(NS(=O)(=O)c2cc([N+](=O)[O-])ccc2NNC(=S)Nc2cccc(Cl)c2)c(C)c1 | 26%
90 | CN(C)CCN(C(=O)c1ccc2ccccc2c1)c1nc2c(F)cccc2s1.Cl | -10.2%
